Laboratory results: the supplement of paper PMC10849652
Of roughly 7,900 targets only a part is listed; those with a hit were picked by preference. About 0.6% of all pairs of compound and target were hits. Values without a mark were called inactive.

How the values were obtained:
Test in all cases: log2 fold change, soluble protein after heating vs DMSO (PISA); higher = thermal stabilisation; K562 cells, 10 uM, 30 min; active = over 0.2 and 3.5 SD of the protein, either way, in both replicates (recomputed)
erlotinib = compound: C#Cc1cccc(Nc2ncnc3cc(OCCOC)c(OCCOC)cc23)c1 [erlotinib]
Procedure, shortened: (§1)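 Soluble protein was defined as the supernatant after 21,000xg for 90 min. It came from K562 cells at 2×10^6 cells/mL given 10 μM compound for 30 min, heated in aliquots for 3 min across 48°C-58°C, pooled, and extracted in PBS with 0.5% NP-40 at 4°C, and was quantified by TMTpro 16plex LC-MS/MS with equalised channel sums. Thermal stability against control samples, from duplicates, is reported as log2 fold change.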

[1] = compound: C/C(=N\NC(=O)C1=CC(=CC=C1)S(=O)(=O)N2CCOCC2)/C3=C(C=CC(=C3)Cl)O
Procedure, shortened: as §1

[2] = compound: C1=CC(=C(C=C1Cl)C2=NC3=NC=CN=C3C(=N2)NC4=CC=NC=C4)F
Procedure, shortened: as §1

[3] = compound: C1=CC(=CC=C1C2=NC3=C(N2)C=C(C=C3)C(=O)N)OC4=CC=C(C=C4)Cl
Procedure, shortened: as §1

[4] = compound: C1=CC2=C(C=CC(=C2)/C=C\3/C(=O)NC(=NCC4=CC=CS4)S3)N=C1
Procedure, shortened: as §1

[5] = compound: C1=CC2=NC=CN=C2C=C1/C=C/3\C(=O)NC(=O)S3
Procedure, shortened: as §1

[6] = compound: C1=CC=C(C=C1)C2=NC(=C(N2)C3=CC=NC=C3)C4=CC(=C(C=C4)Cl)O
Procedure, shortened: as §1

[7] = compound: C1=CC=C2C(=C1)C3=NNC4=CC=CC(=C43)C2=O
Procedure, shortened: as §1

[8] = compound: C1CCN(C1)C(=O)NC2=CC=CC(=C2)NC3=NC=C(C(=N3)NCCC4=CN=CN4)Br
Procedure, shortened: as §1

[9] = compound: C1CN(CCC1(CC2=CC=C(C=C2)Cl)N)C3=NC=NC4=C3C=CN4
Procedure, shortened: as §1

NMRAL1 (UniProt Q9HBL8)
log2 fold change (erlotinib): 0.239
log2 fold change [1]: -0.118
log2 fold change [2]: 0.841 (active)
log2 fold change [3]: -0.054
log2 fold change [4]: 0.098
log2 fold change [5]: 0.141
log2 fold change [6]: 0.029
log2 fold change [7]: 0.273
log2 fold change [8]: -0.055
log2 fold change [9]: 0.037

OPA1 isoform 2 (UniProt O60313)
Sequence of UniProt O60313 (O60313 whole entry, looked up): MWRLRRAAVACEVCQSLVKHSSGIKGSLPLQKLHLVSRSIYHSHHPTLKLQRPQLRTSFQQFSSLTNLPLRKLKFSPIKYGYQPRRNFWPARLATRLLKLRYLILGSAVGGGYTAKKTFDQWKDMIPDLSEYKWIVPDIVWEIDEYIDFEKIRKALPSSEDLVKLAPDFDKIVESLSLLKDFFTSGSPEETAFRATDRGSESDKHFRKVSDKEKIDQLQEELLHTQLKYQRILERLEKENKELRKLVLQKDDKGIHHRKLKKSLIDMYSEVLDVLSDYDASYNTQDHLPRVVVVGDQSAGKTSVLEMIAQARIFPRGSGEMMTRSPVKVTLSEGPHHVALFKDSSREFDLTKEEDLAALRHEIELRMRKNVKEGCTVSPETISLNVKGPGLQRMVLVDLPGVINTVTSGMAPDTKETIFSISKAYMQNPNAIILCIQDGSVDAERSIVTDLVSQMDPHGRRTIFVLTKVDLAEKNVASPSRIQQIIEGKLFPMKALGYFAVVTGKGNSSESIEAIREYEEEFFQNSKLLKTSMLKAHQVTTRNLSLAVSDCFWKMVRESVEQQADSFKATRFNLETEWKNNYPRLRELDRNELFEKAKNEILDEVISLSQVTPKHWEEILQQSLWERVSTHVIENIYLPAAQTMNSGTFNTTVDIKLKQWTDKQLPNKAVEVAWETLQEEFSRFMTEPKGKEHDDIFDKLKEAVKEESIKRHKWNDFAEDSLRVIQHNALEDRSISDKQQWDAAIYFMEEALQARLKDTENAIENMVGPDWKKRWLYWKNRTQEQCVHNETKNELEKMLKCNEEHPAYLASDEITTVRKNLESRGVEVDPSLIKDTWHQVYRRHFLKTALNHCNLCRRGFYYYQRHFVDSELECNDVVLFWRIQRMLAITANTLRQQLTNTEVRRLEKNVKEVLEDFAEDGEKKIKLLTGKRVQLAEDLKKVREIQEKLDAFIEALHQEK
log2 fold change (erlotinib): 0.041
log2 fold change [1]: 0.081
log2 fold change [2]: 0.031
log2 fold change [3]: -0.021
log2 fold change [4]: 0.07
log2 fold change [5]: 0.01
log2 fold change [6]: 0.126
log2 fold change [7]: 0.027
log2 fold change [8]: -0.006
log2 fold change [9]: 0.078

MRPL34 (UniProt Q9BQ48)
log2 fold change (erlotinib): -0.029
log2 fold change [1]: -0.167
log2 fold change [2]: -0.116
log2 fold change [3]: 0.101
log2 fold change [4]: -0.048
log2 fold change [5]: -0.03
log2 fold change [6]: 0.006
log2 fold change [7]: 0.018
log2 fold change [8]: -0.004
log2 fold change [9]: -0.174

MYH10 isoform 3 (UniProt P35580)
log2 fold change (erlotinib): -0.002
log2 fold change [1]: 0.043
log2 fold change [2]: 0.089
log2 fold change [3]: -0.032
log2 fold change [4]: 0.006
log2 fold change [5]: 0.01
log2 fold change [6]: 0.034
log2 fold change [7]: 0.021
log2 fold change [8]: 0.015
log2 fold change [9]: -0.024

NCKAP1 isoform 2 (UniProt Q9Y2A7)
log2 fold change (erlotinib): -0.019
log2 fold change [1]: 0.096
log2 fold change [2]: 0.056
log2 fold change [3]: 0.02
log2 fold change [4]: 0.015
log2 fold change [5]: 0.02
log2 fold change [6]: 0.024
log2 fold change [7]: -0.003
log2 fold change [8]: -0.037
log2 fold change [9]: 0.027

NAA38 isoform 2 (UniProt Q9BRA0)
Sequence of UniProt Q9BRA0 (Q9BRA0 whole entry, looked up): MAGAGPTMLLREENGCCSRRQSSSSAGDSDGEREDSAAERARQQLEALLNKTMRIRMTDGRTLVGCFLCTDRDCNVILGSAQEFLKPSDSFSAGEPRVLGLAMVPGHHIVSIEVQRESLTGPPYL
log2 fold change (erlotinib): 0.139
log2 fold change [1]: 0.083
log2 fold change [2]: 0.092
log2 fold change [3]: -0.003
log2 fold change [4]: 0.034
log2 fold change [5]: 0.015
log2 fold change [6]: 0.044
log2 fold change [7]: -0.016
log2 fold change [8]: -0.009
log2 fold change [9]: 0.082

MT-ND1 (UniProt P03886)
Sequence of UniProt P03886 (P03886 whole entry, looked up): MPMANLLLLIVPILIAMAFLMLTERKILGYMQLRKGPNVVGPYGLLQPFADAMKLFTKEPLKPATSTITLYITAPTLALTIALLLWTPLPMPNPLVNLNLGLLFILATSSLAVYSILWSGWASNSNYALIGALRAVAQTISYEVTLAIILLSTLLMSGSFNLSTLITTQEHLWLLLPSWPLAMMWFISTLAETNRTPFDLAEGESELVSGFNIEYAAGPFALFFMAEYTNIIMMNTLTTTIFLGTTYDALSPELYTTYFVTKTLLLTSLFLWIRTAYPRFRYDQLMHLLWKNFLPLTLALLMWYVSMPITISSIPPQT
log2 fold change (erlotinib): -0.075
log2 fold change [1]: 0.031
log2 fold change [2]: -0.028
log2 fold change [3]: 0.097
log2 fold change [4]: -0.005
log2 fold change [5]: 0.032
log2 fold change [6]: 0.053
log2 fold change [7]: 0.12
log2 fold change [8]: -0.187
log2 fold change [9]: 0.018

NR2C2 isoform 2 (UniProt P49116)
log2 fold change (erlotinib): -0.001
log2 fold change [1]: -0.067
log2 fold change [2]: -0.011
log2 fold change [3]: 0.006
log2 fold change [4]: 0.019
log2 fold change [5]: -0.039
log2 fold change [6]: -0.003
log2 fold change [7]: -0.091
log2 fold change [8]: 0.074
log2 fold change [9]: 0.007

NDUFA9 (UniProt Q16795)
log2 fold change (erlotinib): -0.031
log2 fold change [1]: 0.035
log2 fold change [2]: 0.059
log2 fold change [3]: 0.03
log2 fold change [4]: 0.031
log2 fold change [5]: -0.016
log2 fold change [6]: 0.025
log2 fold change [7]: 0.047
log2 fold change [8]: 0.005
log2 fold change [9]: 0.024

NAPG (UniProt Q99747)
log2 fold change (erlotinib): 0.081
log2 fold change [1]: 0.134
log2 fold change [2]: 0.072
log2 fold change [3]: -0.019
log2 fold change [4]: 0.021
log2 fold change [5]: 0.038
log2 fold change [6]: -0.009
log2 fold change [7]: 0.033
log2 fold change [8]: -0.037
log2 fold change [9]: -0.016

PAAF1 (UniProt Q9BRP4)
log2 fold change (erlotinib): 0.038
log2 fold change [1]: 0.032
log2 fold change [2]: 0.097
log2 fold change [3]: 0.068
log2 fold change [4]: -0.009
log2 fold change [5]: 0.009
log2 fold change [6]: 0.027
log2 fold change [7]: 0
log2 fold change [8]: 0.003
log2 fold change [9]: 0.009

NCAPH (UniProt Q15003)
log2 fold change (erlotinib): 0.201
log2 fold change [1]: 0.09
log2 fold change [2]: 0.008
log2 fold change [3]: -0.059
log2 fold change [4]: 0.024
log2 fold change [5]: 0.022
log2 fold change [6]: -0.009
log2 fold change [7]: 0.02
log2 fold change [8]: -0.004
log2 fold change [9]: -0.096

OSTC (UniProt Q9NRP0)
log2 fold change (erlotinib): 0.021
log2 fold change [1]: 0.024
log2 fold change [2]: 0.022
log2 fold change [3]: 0.017
log2 fold change [4]: 0.004
log2 fold change [5]: -0.001
log2 fold change [6]: 0.014
log2 fold change [7]: 0.048
log2 fold change [8]: -0.041
log2 fold change [9]: 0.088

OGFOD2 (UniProt Q6N063)
Sequence of UniProt Q6N063 (Q6N063 whole entry, looked up): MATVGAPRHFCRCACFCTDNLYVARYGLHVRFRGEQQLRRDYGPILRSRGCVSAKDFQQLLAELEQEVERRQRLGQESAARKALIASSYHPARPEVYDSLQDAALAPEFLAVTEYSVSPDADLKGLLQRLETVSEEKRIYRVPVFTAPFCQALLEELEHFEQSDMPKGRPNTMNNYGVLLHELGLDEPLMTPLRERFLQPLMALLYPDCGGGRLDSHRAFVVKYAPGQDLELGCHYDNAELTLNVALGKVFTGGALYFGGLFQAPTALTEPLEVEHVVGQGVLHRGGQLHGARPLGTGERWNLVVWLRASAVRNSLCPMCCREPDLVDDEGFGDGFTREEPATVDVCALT
log2 fold change (erlotinib): -0.051
log2 fold change [1]: -0.283 (active)
log2 fold change [2]: -0.047
log2 fold change [3]: 0.011
log2 fold change [4]: 0.089
log2 fold change [5]: 0.14
log2 fold change [6]: 0.004
log2 fold change [7]: 0.041
log2 fold change [8]: 0.023
log2 fold change [9]: 0.017

NECTIN2 isoform 2 (UniProt Q92692)
Sequence of UniProt Q92692 (Q92692 whole entry, looked up): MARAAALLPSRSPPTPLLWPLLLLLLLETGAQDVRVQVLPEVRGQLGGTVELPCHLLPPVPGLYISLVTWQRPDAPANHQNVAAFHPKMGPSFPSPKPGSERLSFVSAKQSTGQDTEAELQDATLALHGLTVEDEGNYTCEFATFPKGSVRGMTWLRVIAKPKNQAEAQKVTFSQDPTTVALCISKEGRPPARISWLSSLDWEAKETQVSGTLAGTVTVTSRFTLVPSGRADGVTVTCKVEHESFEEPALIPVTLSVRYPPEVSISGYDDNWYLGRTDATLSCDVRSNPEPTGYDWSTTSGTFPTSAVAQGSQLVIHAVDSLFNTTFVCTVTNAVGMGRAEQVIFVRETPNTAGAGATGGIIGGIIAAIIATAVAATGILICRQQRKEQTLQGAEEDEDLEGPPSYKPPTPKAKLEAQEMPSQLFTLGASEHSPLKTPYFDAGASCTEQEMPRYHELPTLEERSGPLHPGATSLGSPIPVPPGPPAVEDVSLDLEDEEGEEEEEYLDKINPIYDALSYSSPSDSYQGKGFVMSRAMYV
log2 fold change (erlotinib): -0.151
log2 fold change [1]: 0.006
log2 fold change [2]: -0.386
log2 fold change [3]: 0.117
log2 fold change [4]: 0.168
log2 fold change [5]: -0.345
log2 fold change [6]: -0.029
log2 fold change [7]: -0.034

OXSM (UniProt Q9NWU1)
log2 fold change (erlotinib): -0.079
log2 fold change [1]: 0.024
log2 fold change [2]: 0.005
log2 fold change [3]: 0.055
log2 fold change [4]: -0.052
log2 fold change [5]: -0.001
log2 fold change [6]: 0.053
log2 fold change [7]: -0.034
log2 fold change [8]: -0.042
log2 fold change [9]: 0.019

NFATC2 (UniProt Q13469)
log2 fold change (erlotinib): -0.049
log2 fold change [1]: 0.147
log2 fold change [2]: -0.002
log2 fold change [3]: 0.012
log2 fold change [4]: 0.04
log2 fold change [5]: -0.132
log2 fold change [6]: 0.053
log2 fold change [7]: -0.109
log2 fold change [8]: -0.201
log2 fold change [9]: 0.007

NAT14 (UniProt Q8WUY8)
Sequence of UniProt Q8WUY8 (Q8WUY8 whole entry, looked up): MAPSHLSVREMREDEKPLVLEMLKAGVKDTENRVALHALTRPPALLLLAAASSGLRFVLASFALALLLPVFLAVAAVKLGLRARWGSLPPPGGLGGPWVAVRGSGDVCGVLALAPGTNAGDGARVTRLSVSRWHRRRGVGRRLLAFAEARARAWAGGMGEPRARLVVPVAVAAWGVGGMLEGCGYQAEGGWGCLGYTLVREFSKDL
log2 fold change (erlotinib): -0.016
log2 fold change [1]: 0.079
log2 fold change [2]: -0.002
log2 fold change [3]: 0.014
log2 fold change [4]: 0.057
log2 fold change [5]: 0.046
log2 fold change [6]: 0.135
log2 fold change [7]: 0.033
log2 fold change [8]: 0.002
log2 fold change [9]: -0.084

MRPS5 (UniProt P82675)
log2 fold change (erlotinib): -0.077
log2 fold change [1]: 0.038
log2 fold change [2]: 0.009
log2 fold change [3]: 0.193
log2 fold change [4]: 0.007
log2 fold change [5]: -0.008
log2 fold change [6]: 0.027
log2 fold change [7]: 0.158
log2 fold change [8]: -0.035
log2 fold change [9]: -0.085

NFATC2IP (UniProt Q8NCF5)
Sequence of UniProt Q8NCF5 (Q8NCF5 whole entry, looked up): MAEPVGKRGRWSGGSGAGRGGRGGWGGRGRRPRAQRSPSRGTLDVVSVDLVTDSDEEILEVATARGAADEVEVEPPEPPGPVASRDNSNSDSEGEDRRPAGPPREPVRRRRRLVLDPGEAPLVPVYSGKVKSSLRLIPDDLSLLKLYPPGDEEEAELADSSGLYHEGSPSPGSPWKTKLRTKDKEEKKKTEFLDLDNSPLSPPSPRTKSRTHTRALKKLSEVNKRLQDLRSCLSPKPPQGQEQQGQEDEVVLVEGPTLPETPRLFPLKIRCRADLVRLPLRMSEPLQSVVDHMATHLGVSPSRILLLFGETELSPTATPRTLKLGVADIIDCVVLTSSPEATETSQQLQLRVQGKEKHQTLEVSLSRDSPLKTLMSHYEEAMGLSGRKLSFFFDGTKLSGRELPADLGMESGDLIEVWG
log2 fold change (erlotinib): -0.051
log2 fold change [1]: 0.131
log2 fold change [2]: -0.034
log2 fold change [3]: 0.014
log2 fold change [4]: 0.018
log2 fold change [5]: 0.085
log2 fold change [6]: -0.029
log2 fold change [7]: -0.014
log2 fold change [8]: -0.117
log2 fold change [9]: 0.061

NNT (UniProt Q13423)
log2 fold change (erlotinib): -0.008
log2 fold change [1]: 0.051
log2 fold change [2]: 0.089
log2 fold change [3]: -0.012
log2 fold change [4]: 0.044
log2 fold change [5]: 0.01
log2 fold change [6]: 0.005
log2 fold change [7]: -0.005
log2 fold change [8]: -0.001
log2 fold change [9]: 0.043

NKAP (UniProt Q8N5F7)
log2 fold change (erlotinib): 0.029
log2 fold change [1]: 0.023
log2 fold change [2]: -0.041
log2 fold change [3]: 0.041
log2 fold change [4]: -0.189
log2 fold change [5]: -0.047
log2 fold change [6]: -0.085
log2 fold change [7]: -0.051
log2 fold change [8]: -0.064
log2 fold change [9]: -0.007

OTUD4 (UniProt Q01804)
Sequence of UniProt Q01804 (Q01804 whole entry, looked up): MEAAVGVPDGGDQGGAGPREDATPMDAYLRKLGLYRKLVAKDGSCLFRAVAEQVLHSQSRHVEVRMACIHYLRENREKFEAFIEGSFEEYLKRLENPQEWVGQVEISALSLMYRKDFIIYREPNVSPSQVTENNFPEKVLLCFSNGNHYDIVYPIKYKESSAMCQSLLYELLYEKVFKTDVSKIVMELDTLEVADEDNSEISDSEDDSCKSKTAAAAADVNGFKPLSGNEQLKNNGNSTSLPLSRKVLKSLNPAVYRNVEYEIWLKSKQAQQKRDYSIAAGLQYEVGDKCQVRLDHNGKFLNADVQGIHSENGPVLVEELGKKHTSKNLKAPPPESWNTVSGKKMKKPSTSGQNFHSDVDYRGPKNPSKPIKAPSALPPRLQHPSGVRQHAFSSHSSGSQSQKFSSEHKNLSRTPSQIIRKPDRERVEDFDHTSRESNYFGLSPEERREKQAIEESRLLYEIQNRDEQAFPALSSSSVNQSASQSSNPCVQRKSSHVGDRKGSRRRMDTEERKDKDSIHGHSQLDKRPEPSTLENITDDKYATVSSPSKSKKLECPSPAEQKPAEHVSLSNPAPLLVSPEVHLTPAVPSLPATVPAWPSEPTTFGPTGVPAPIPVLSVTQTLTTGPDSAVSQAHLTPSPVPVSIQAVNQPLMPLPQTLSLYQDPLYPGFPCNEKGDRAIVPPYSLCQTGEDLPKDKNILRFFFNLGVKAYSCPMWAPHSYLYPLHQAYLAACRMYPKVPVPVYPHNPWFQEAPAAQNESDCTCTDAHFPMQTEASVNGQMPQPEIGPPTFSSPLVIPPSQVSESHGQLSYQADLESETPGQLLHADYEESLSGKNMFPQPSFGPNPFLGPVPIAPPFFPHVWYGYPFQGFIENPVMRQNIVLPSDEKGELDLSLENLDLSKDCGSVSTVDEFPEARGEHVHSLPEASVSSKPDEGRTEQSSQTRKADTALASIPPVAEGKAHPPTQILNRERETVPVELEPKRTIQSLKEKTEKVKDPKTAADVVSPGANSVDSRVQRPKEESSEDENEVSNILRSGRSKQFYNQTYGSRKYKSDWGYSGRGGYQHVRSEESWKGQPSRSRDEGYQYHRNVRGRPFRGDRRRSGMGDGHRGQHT
log2 fold change (erlotinib): -0.032
log2 fold change [1]: -0.035
log2 fold change [2]: -0.137
log2 fold change [3]: 0.042
log2 fold change [4]: -0.033
log2 fold change [5]: -0.025
log2 fold change [6]: 0
log2 fold change [7]: 0.038
log2 fold change [8]: -0.011
log2 fold change [9]: 0.04

NASP (UniProt P49321)
log2 fold change (erlotinib): -0.018
log2 fold change [1]: 0.048
log2 fold change [2]: 0.079
log2 fold change [3]: -0.018
log2 fold change [4]: -0.02
log2 fold change [5]: 0.059
log2 fold change [6]: -0.018
log2 fold change [7]: -0.004
log2 fold change [8]: 0.001
log2 fold change [9]: -0.022

NOL11 (UniProt Q9H8H0)
log2 fold change (erlotinib): -0.019
log2 fold change [1]: -0.065
log2 fold change [2]: 0.015
log2 fold change [3]: -0.007
log2 fold change [4]: -0.038
log2 fold change [5]: 0.042
log2 fold change [6]: 0.027
log2 fold change [7]: -0.005
log2 fold change [8]: -0.014
log2 fold change [9]: 0.079

MYO19 (UniProt Q96H55)
Sequence of UniProt Q96H55 (Q96H55 whole entry, looked up): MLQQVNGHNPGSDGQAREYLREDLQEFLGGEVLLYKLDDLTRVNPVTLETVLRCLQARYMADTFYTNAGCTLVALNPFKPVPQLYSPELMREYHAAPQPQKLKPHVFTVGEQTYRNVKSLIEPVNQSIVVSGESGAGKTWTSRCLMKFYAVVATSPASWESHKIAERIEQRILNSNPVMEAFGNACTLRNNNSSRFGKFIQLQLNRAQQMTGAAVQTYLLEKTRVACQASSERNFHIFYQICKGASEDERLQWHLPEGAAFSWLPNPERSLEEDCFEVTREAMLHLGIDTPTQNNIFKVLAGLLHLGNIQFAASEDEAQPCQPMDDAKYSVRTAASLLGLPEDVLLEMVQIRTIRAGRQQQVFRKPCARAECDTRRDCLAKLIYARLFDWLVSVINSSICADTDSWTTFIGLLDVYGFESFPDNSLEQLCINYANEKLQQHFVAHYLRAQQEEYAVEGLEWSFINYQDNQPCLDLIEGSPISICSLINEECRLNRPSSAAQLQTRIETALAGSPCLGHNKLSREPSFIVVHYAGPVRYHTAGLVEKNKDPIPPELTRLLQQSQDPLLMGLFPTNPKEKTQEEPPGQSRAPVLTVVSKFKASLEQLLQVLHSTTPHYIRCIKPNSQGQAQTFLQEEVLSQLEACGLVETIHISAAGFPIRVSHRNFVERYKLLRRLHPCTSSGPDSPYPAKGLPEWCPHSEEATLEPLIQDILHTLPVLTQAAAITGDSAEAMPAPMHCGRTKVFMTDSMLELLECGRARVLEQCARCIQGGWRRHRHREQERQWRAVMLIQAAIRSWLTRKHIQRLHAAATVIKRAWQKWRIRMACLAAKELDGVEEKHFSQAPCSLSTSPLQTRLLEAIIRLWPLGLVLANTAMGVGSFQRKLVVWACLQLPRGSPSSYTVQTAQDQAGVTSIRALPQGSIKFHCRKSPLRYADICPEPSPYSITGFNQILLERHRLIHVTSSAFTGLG
log2 fold change (erlotinib): 0.032
log2 fold change [1]: -0.047
log2 fold change [2]: -0.103
log2 fold change [3]: -0.114
log2 fold change [4]: 0.011
log2 fold change [5]: 0.093
log2 fold change [6]: 0.027
log2 fold change [7]: 0.07

NCL (UniProt P19338)
log2 fold change (erlotinib): -0.154
log2 fold change [1]: -0.231
log2 fold change [2]: -0.723
log2 fold change [3]: -0.012
log2 fold change [4]: -0.109
log2 fold change [5]: -0.017
log2 fold change [6]: -0.112
log2 fold change [7]: 0.061
log2 fold change [8]: 0.037
log2 fold change [9]: -0.148

OPHN1 (UniProt O60890)
log2 fold change (erlotinib): 0.022
log2 fold change [1]: -0.155
log2 fold change [2]: 0.101
log2 fold change [3]: -0.009
log2 fold change [4]: 0.24
log2 fold change [5]: 0.03
log2 fold change [6]: -0.007
log2 fold change [7]: 0.039
log2 fold change [8]: 0.044
log2 fold change [9]: 0.04

MORF4L2 (UniProt Q15014)
log2 fold change (erlotinib): -0.114
log2 fold change [1]: -0.056
log2 fold change [2]: -0.181
log2 fold change [3]: 0.02
log2 fold change [4]: -0.03
log2 fold change [5]: 0.002
log2 fold change [6]: -0.108
log2 fold change [7]: -0.039
log2 fold change [8]: -0.108
log2 fold change [9]: -0.051

NR2C2AP isoform 2 (UniProt Q86WQ0)
log2 fold change (erlotinib): 0.032
log2 fold change [1]: 0.028
log2 fold change [2]: -0.013
log2 fold change [3]: 0.048
log2 fold change [4]: 0.041
log2 fold change [5]: 0.026
log2 fold change [6]: -0.08
log2 fold change [7]: -0.134
log2 fold change [8]: -0.089
log2 fold change [9]: -0.013
